Rows were chosen to be rich in hits. Some 10% of all compounds tested hit in one or more screens of this group.
ROMK primary: modulates human ROMK potassium channel activity | Tet-inducible ROMK, thallium flux fluorescence; actives lie on both sides | B-score at 10 µM | actives 2% (n = 130,000) | AID 1918;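 active means signal ratio slope over the read window, or its plate-corrected B-score, at least 3 SD from the plate mean, either direction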;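 further: B-score of the F/F0 ratio slope over 7 to 12 s after thallium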
INS promoter inh: TRM-6 insulin promoter activity inhibition | inhibition, % at 2 µM | actives 0.9% (n = 130,000) | TRM-6 cells (human fetal islet line), insulin promoter-eGFP reporter, imaging; reporter expression induced with tamoxifen;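 active means inhibition above the mean plus 3 SD, with well images judged a real hit on visual review, cut at about 60% in these data, passing the limit was not always enough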
p97 inhibitor: inhibitors of human p97 ATPase. P55072. recombinant p97 ATPase, Kinase-Glo ATP luminescence, 3 h. inhibition, % at 8 µM. actives 0.42% (n = 220,000); in the data active means inhibition above about 15%;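 further: 0% = DMSO vehicle and 100% = wells lacking enzyme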
Target sequence (P55072 whole entry, looked up): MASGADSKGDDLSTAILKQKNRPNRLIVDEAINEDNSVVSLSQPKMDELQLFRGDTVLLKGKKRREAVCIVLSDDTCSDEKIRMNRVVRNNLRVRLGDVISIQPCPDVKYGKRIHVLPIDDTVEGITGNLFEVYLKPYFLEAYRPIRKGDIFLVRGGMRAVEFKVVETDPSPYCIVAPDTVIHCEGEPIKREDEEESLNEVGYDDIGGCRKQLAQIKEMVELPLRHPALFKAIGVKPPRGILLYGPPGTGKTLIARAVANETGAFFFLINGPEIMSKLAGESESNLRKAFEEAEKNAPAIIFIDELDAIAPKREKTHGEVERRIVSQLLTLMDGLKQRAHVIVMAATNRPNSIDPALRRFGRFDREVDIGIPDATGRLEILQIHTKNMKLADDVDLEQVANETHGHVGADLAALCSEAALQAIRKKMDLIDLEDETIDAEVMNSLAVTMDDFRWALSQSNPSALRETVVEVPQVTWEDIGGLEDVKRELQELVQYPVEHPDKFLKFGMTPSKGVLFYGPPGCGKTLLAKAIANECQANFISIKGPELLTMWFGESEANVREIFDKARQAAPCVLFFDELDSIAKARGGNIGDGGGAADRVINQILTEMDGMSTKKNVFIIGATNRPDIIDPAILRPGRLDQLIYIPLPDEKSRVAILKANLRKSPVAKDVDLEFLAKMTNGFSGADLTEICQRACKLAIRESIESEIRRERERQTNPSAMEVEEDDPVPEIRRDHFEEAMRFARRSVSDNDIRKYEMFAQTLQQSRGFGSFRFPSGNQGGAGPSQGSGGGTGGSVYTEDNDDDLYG
bCat KO growth: beta-catenin-lacking colon tumor cell growth suppression. HCT116 beta-catenin knockout viability, CellTiter-Glo, 60 h; stronger effect = lower value. actives 1.5% (n = 140,000). viability, % at 10 µM;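 active means viability at or under a set limit, the compound median less 4 SD, cut at about 6% in these data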;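 further: 0% = Hyamine 1622 control at 20 µM and 100% = untreated cell control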
Lmaj promast: inhibitors of Leishmania major promastigote growth | Leishmania major promastigotes, resazurin fluorescence viability | inhibition, % at 10 µM | actives 9% (n = 200,000) | AID 1063; in the data active means inhibition above about 50%;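 further: promastigotes grown with compound for 44 hours at 28 °C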
HCT116 PTEN-null: PTEN-deleted cell growth suppression; HCT116 PTEN-null viability, CellTiter-Glo, 60 h; stronger effect = lower value; viability, % at 10 µM; actives 1.2% (n = 140,000);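 active means viability at or below a set limit, 4 SD under the median of all tested compounds, cut at about 3.7% in these data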;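 further: PTEN knockout HCT116 line with beta catenin targeted HCT116 as companion control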
Active calls of the source: *; · = no result shown.

SMILES	ROMK primary	INS promoter inh	p97 inhibitor	bCat KO growth	Lmaj promast	HCT116 PTEN-null
Cc1ccc(NC(=O)CSc2nn(-c3ccc(Cl)cc3)c(=S)s2)cc1S(=O)(=O)N(C)C	·	22	3	13	97*	14
OCCN1CCN(c2nc(NCc3ccco3)c3ccccc3n2)CC1	0.12	-15	-2	84	25	83
CCCCOc1ccc(C(=O)N/N=C/c2cn[nH]c2-c2ccc(OC)c(OC)c2)cc1	1.4	-20	4	93	7	96
c1ccc(-c2nc(NCc3cccnc3)c3ccccc3n2)cc1	-0.16	·	7	76	80*	72
CCCCN1C(=O)C(=Nc2cccc3cnccc23)c2ccccc21	-2	·	0	·	77*	·
NNc1nc(-c2ccccc2)cs1	-0.014	45	6	·	90*	·
COCc1cc(C)nc(OCC(=O)N/N=C/c2ccc(-c3cc([N+](=O)[O-])ccc3Cl)o2)c1C#N	-0.63	-35	2	·	-2	·
COc1ccc(C(=O)COC(=O)CNS(=O)(=O)c2ccc(C)cc2)cc1	·	·	1	100	-7	106
Cc1ccc(OCCOCCn2ccnc2)c(Br)c1	·	10	1	72	92*	83
CC(C)(O)C(=O)NNC(=S)Nc1ccc(F)c(Cl)c1	-1.1	35	3	·	-3	·
Cc1cc(-c2onc(C)c2C(=O)O)no1	·	·	1	·	·	·
CN1CCN(NC(=O)c2cc(Br)ccc2Cl)CC1	0.84	53	1	·	-7	·
CCOc1cc(/C=N/NC(=O)CCc2n[nH]c(=O)[nH]c2=O)ccc1O	1.1	27	-1	·	-5	·
Clc1ccc(C2CC(c3ccccc3)Nc3ncnn32)cc1 (stereo unspecified)	·	·	1	80	-6	76
COCCCNc1nc(=S)[nH]c2cc(OC)c(OC)cc12	0.2	·	5	98	41	98
CC(C)(C)c1csc(Sc2ncccc2[N+](=O)[O-])n1	·	·	-6	·	·	·
Cc1cccc(CCNC(=O)C2CCN(S(=O)(=O)c3c(C)noc3C)CC2)c1	-0.83	23	0	93	100*	92
O=C(NC1CCCCC1)C(c1ccncc1)N(CC1CCCO1)C(=O)C(F)(F)F (stereo unspecified)	·	90*	7	96	0	108
Cn1nc(C(=O)N2CCN(S(=O)(=O)/C=C/c3ccccc3)CC2)c2ccccc2c1=O	·	·	5	88	-2	82
CC(OC(=O)C1CSC2(c3ccc(F)cc3)CCC(=O)N12)C(=O)NC(N)=O (stereo unspecified)	-0.031	25	1	·	-4	·
CC1CCCC(C)N1CCNC(=O)C1CCN(S(=O)(=O)N2CCCCC2)CC1 (stereo unspecified)	·	36	13	94	8	107
O=C(CCN1C(=O)C2C3CCC(C3)C2C1=O)OCC(=O)c1cccc([N+](=O)[O-])c1 (stereo unspecified)	-0.35	25	-3	91	16	97
COc1ccc(Oc2ccccc2/C=C/C(=O)O)cc1	·	·	0	103	-12	98
O=C1C=C(Nc2ccccc2O)c2ccccc2C1=O	·	-37	4	2.3*	100*	1.8*
COc1ccc(-c2nc(NC(=O)CSCCO)sc2C)cc1	1.1	·	-1	·	8	·
SMILES	ROMK primary	INS promoter inh	p97 inhibitor	bCat KO growth	Lmaj promast	HCT116 PTEN-null
CC(/C=N/N1C(=O)CSC1=S)=C\c1ccccc1	-0.1	-57	4	·	-5	·
O=C(Nc1ccc(Cl)cc1)NC1CCCC1Cc1ccco1 (stereo unspecified)	-0.25	·	-2	10	24	2.9*
Cc1[nH][nH]c(=O)c1C(c1cc2c(cc1Br)OCO2)c1c(C)[nH][nH]c1=O	-0.083	67*	3	·	33	·
CCCCOC(=O)Nc1ccc(S(=O)(=O)Nc2ccc([N+](=O)[O-])cc2)cc1	0.09	-41	5	93	78*	93
COC(=O)c1cccc(NC(=O)CSc2nc3cccnc3n2C)c1	-3.4*	·	4	78	21	70
CSc1nn(CCc2ccncc2)c(=S)s1	·	-42	3	59	56*	78
Cc1ccccc1-n1nc(CSc2nc3ccccc3[nH]2)c(-c2ccccc2)c1N	·	·	2	84	19	73
NC(=O)c1cc2cc(Cc3ccccc3Cl)ccc2oc1=O	-0.71	·	6	·	-7	·
COc1ccc(C(=O)NC(=S)Nc2ccc(CN3CCCCC3)cc2)cc1Cl	-1	·	0	·	99*	·
CCOC(=O)C1(Cc2cccc(OC)c2)CCN(C2CCOCC2)CC1	·	-7	4	·	81*	·
Cc1cc(Nc2ccccc2)nn1C(=O)c1ccccc1	·	·	6	1.5*	41	1.2*
Cc1ccc(F)c(NC(=O)c2ccc(Cn3cc(Cl)cn3)cc2)c1	0.22	·	-4	·	-2	·
CCc1c(C)sc(NC(=O)CC#N)c1C#N	·	34	11	84	66*	83
Cc1ccc(NC(N)=S)cc1C	·	·	3	102	-4	102
CN(c1ccccc1)S(=O)(=O)c1cccc(C(=O)Nc2ccc3c(c2)CCC3)c1	·	-20	-7	64	75*	57
COc1ccc(C2c3c(ccc4ccccc34)Oc3ncn4nc(-c5ccco5)nc4c32)cc1 (stereo unspecified)	·	27	4	92	31	78
COc1ccc(C2=NN(C(C#N)c3ccc(OC)cc3)C(c3ccccc3)C2)cc1 (stereo unspecified)	0.34	-10	-2	48	69*	47
COc1ccc(C(C)=O)cc1CSc1nc2ccccc2o1	·	0	-2	1.1*	16	1.0*
Cc1ccccc1OCC(O)Cn1c(NCCN(C)C)nc2c1c(=O)n(C)c(=O)n2C (stereo unspecified)	·	·	1	84	7	84
O=C(C1CC1)N(Cc1ccco1)c1nc(-c2ccccc2)cs1	·	-3	8	91	58*	88
O=C(CN1CCN(c2ccc(F)cc2)CC1)N1CCC(Cc2ccccc2)CC1	·	37	-2	76	88*	91
COc1ccc(-c2nc(CN(CC3CCC(=O)N3)C(C)C)c(C)o2)c(C)c1C (stereo unspecified)	·	-8	-11	·	79*	·
Cc1cc(NC(=O)CCC(=O)N(c2ccc(F)cc2)C(C(=O)NC2CCCC2)c2ccc(C)o2)no1 (stereo unspecified)	·	·	4	·	6	·
COC(=O)c1cc(OC)nc2ccc(Br)cc12	·	·	3	·	·	·
Cc1[nH]n(-c2ccccc2)c(=O)c1/C=N/Nc1nncc(-c2ccccc2)n1	·	34	1	11	100*	18
C=C(C)c1cccc(C(C)(C)NC(=O)NC(c2ccccc2)c2ccc(OC)cc2)c1 (stereo unspecified)	·	-90	-2	70	98*	73
c1ccc2c(c1)N1CCCN=C1N2CCN1CCCCC1	-0.51	-78	-2	·	-3	·
Cc1ccc(C)c(NS(=O)(=O)c2cc(C(=O)NCCSC3CCCCC3)ccc2C)c1	0.88	·	2	57	97*	42

Compound activity deposited in PubChem BioAssay by several laboratories.
